From PubChem BioAssay (NCATS) come the findings set out here.

Results filed as inconclusive are left out. Active and inactive are the calls of the source. Unless noted, calls come from the whole dose curve; as a rule, active = well fitted curve in the direction sought with a large enough effect; inconclusive = small, poorly fitted or top-dose-only effect, or another doubt; inactive = no such curve, though single readings can be large; an effect the other way counts as inactive or inconclusive.

The nature of test [1]: qHTS drug screen for cell cycle checkpoint inhibitors in PARPi-resistant BRCA-mutant ovarian cancer cell lines. (AID 1963452; calls by dose curve). The conditions noted are these: PEO1/OlaR viability, CellTiter-Glo luminescence, 96 h, stronger effect = lower value. Put shortly: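 PEO1, PEO4 and PEO1/OlaR ovarian cancer cells, 600 per well, exposed 96 h at 37C to a dilution series. Viability read by CellTiter-Glo luminescence, normalized to DMSO and empty wells; activity summarized as Z-AUC.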

Test [2] is described as follows: qHTS profiling for inhibitors of Plasmodium falciparum proliferation (AID 504749).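 Note: 0% = DMSO vehicle and full inhibition = artemisinin control; nearly all actives have a fitted effect of over 60% in size.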 The conditions noted are these: P. falciparum in erythrocytes, SYBR Green DNA, 72 h, at 28.7 µM (top of the series). Put shortly: (§1)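 Parasite proliferation within erythrocytes, 72 h exposure. Endpoint: SYBR Green I fluorescence after overnight lysis at room temperature. Controls: 0.29 uM artemisinin, DMSO.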

The test system of a further test is 3D7. Described as above. Particulars: P. falciparum in erythrocytes, SYBR Green DNA, 72 h; series mostly up to 28.7 µM. Put shortly:
as §1

The test system of another test is 7G8. The test is described as above. The conditions noted are these: P. falciparum in erythrocytes, SYBR Green DNA, 72 h; series mostly up to 28.7 µM. Put shortly:
as §1

The next test deals with AA1029. Described as above. The conditions noted are these: P. falciparum in erythrocytes, SYBR Green DNA, 72 h; series mostly up to 28.7 µM. Put shortly: as §1
The test system of another test is AS120. The description is as above. The conditions noted are these: P. falciparum in erythrocytes, SYBR Green DNA, 72 h; series mostly up to 28.7 µM. The essentials:
as §1

A further test concerns ATS189. The description is as above. The conditions noted are these: P. falciparum in erythrocytes, SYBR Green DNA, 72 h; series mostly up to 28.7 µM. The essentials: as §1
The next test has as its system ATS95. The description is as above. Particulars: P. falciparum in erythrocytes, SYBR Green DNA, 72 h; series mostly up to 28.7 µM. The essentials: as §1
The next test concerns C2A. Described as above. Particulars: P. falciparum in erythrocytes, SYBR Green DNA, 72 h; series mostly up to 28.7 µM. The essentials:
as §1

Another test has as its system CP185. The test is described as above. Particulars: P. falciparum in erythrocytes, SYBR Green DNA, 72 h; series mostly up to 28.7 µM. Put shortly:
as §1

Another test deals with CP191. The description is as above. The conditions noted are these: P. falciparum in erythrocytes, SYBR Green DNA, 72 h; series mostly up to 28.7 µM. The essentials:
as §1

In a further test the test system is CP192. The test is described as above. The conditions noted are these: P. falciparum in erythrocytes, SYBR Green DNA, 72 h; series mostly up to 28.7 µM. The essentials:
as §1

Another test concerns CP194. Described as above. Particulars: P. falciparum in erythrocytes, SYBR Green DNA, 72 h; series mostly up to 28.7 µM. Put shortly: as §1
The test system of a further test is CP201. The description is as above. Particulars: P. falciparum in erythrocytes, SYBR Green DNA, 72 h; series mostly up to 28.7 µM. The essentials:
as §1

The subject of another test is CP203. Described as above. Particulars: P. falciparum in erythrocytes, SYBR Green DNA, 72 h; series mostly up to 28.7 µM. The essentials:
as §1

The next test has as its system CP211. The description is as above. Particulars: P. falciparum in erythrocytes, SYBR Green DNA, 72 h; series mostly up to 28.7 µM. The essentials: as §1
The subject of a further test is CP215. The description is as above. Particulars: P. falciparum in erythrocytes, SYBR Green DNA, 72 h; series mostly up to 28.7 µM. The essentials:
as §1

In a further test the test system is CP217. The description is as above. The conditions noted are these: P. falciparum in erythrocytes, SYBR Green DNA, 72 h; series mostly up to 28.7 µM. The essentials: as §1
For the next test, the system named is CP237. The test is described as above. The conditions noted are these: P. falciparum in erythrocytes, SYBR Green DNA, 72 h; series mostly up to 28.7 µM. Put shortly: as §1
The nature of test [3]: Dual reporter qHTS for antagonist of Pregnane X Receptor (hPXR) against the NCATS DSHEA and TCM libraries: Fluorescence Readout (AID 1920061). Note: 0% is about no effect. Particulars: PXR dual reporter cells, antagonist mode; series mostly up to 40 µM. Put shortly:
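Antagonist mode: rifampicin 2 uM final co-added with compounds to hPXR-LucHepG2 cells for 24 h at 37C. Viability by CellTiter-Fluor, Ex/Em 405/540 nm, 1 h; reporter by ONE-Glo luminescence.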

Where [4] appears, read: measured here: PEO1 parental Z-AUC.

As for `COC(=O)[C@@H]1CC2=CC(=O)CC[C@]2(C)[C@@]23O[C@@H]2C[C@@]2(C)[C@@H](CC[C@@]24CCC(=O)O4)[C@H]13`, the Z-AUC in [1] was -0.162 (inactive); in test [1] (setting [4]), -0.149; in test [1] (measured here: PEO4 Z-AUC) it was 0.317. Also, the results for the activity, negative = inhibition in test [2] (parasite line A) and in test [2] (parasite line B) were 8.39% (inactive) and 17.6% (inactive), respectively. Also, the Potency entry in the test with 3D7, in the test on 7G8, in the test on AA1029, in the test on AS120, in the test on ATS189 and in the test with ATS95 was “inactive” in each case. Moreover, the Potency entry in the test with C2A, in the test on CP185, in the test with CP191, in the test on CP192, with CP194 and with CP201 was “inactive” in each case. Also, the Potency result in the test on CP203, in the test on CP211, in the test on CP215, with CP217 and in the test on CP237 was “inactive” throughout.
For the molecule `C[C@]12CC[C@@H]3c4ccc(O)cc4CC[C@H]3[C@@H]1CC[C@@H]2O`, the Z-AUC in [1] is 0.573 (inactive); in test [1] (setting [4]), 0.0962; in [1] (measured here: PEO4 Z-AUC) it was 0.419. Further, the activity, negative = inhibition is 14.2% (inactive) in test [2] (parasite line A) and 10.8% (inactive) in [2] (parasite line B). Also, the Potency result in the test with 3D7, in the test on 7G8, with AA1029, with AS120, in the test on ATS189 and in the test on ATS95 was “inactive” throughout. Besides, the Potency entry in the test on C2A, in the test on CP185, with CP191, in the test on CP192, in the test with CP194 and in the test on CP201 was “inactive” in each case. Besides, the Potency result in the test on CP203, with CP211, with CP215, in the test on CP217 and with CP237 was “inactive” in each case.
With `CC(=O)OCC(=O)[C@@]12OC(C)(C)O[C@@H]1C[C@H]1[C@@H]3C[C@H](F)C4=CC(=O)C=C[C@]4(C)[C@@]3(F)[C@@H](O)C[C@@]12C`, the Z-AUC is -0.667 (inactive) in test [1], 0.136 in [1] (setting [4]) and -0.783 in test [1] (measured here: PEO4 Z-AUC).
Take `CC(C)COC(=O)OCN1C(=O)CN(CCN2CC(=O)N(COC(=O)OCC(C)C)C(=O)C2)CC1=O`: the activity, negative = inhibition was 4.43% (inactive) in test [2] (parasite line A) and 8.61% (inactive) in test [2] (parasite line B). In addition, the Potency result with 3D7, in the test with 7G8, in the test with AA1029, in the test on AS120, in the test on ATS189 and with ATS95 was “inactive” in each case. In addition, the Potency result in the test on C2A, in the test with CP185, with CP191, in the test on CP192, in the test on CP194 and in the test with CP201 was “inactive” in each case. For the same molecule, the Potency result with CP203, in the test with CP211, in the test with CP215, in the test on CP217 and with CP237 was “inactive” each time.
Turning to `C/C=C/c1ccc(OC)cc1`, the outcome in test [3] was inactive.
For the molecule `O=c1ccc2ccccc2o1`, in test [3], the call was inactive. For the same molecule, the activity, negative = inhibition was 10.1% (inactive) in [2] (parasite line A) and 1.35% (inactive) in test [2] (parasite line B). The Potency result in the test with 3D7, in the test with 7G8, in the test with AA1029, with AS120, in the test on ATS189 and in the test with ATS95 was “inactive” each time. The Potency result with C2A, in the test on CP185, with CP191, in the test on CP192, with CP194 and in the test on CP201 was “inactive” in each case. In addition, the Potency result with CP203, in the test with CP211, with CP215, with CP217 and in the test on CP237 was “inactive” in each case.
Consider `CC(=O)Nc1c(I)cc(I)c(C(=O)O)c1I`, for which the activity, negative = inhibition in test [2] (parasite line A) is 6.87% (inactive); in test [2] (parasite line B) it was 14.3% (inactive). In addition, the Potency result in the test with 3D7, with 7G8, with AA1029, with AS120, in the test on ATS189 and in the test on ATS95 was “inactive” each time. Besides, the Potency entry with C2A, with CP185, in the test with CP191, in the test on CP192, in the test on CP194 and with CP201 was “inactive” in each case. Further, the Potency entry with CP203, in the test on CP211, in the test on CP215, with CP217 and in the test with CP237 was “inactive” each time.
On to `CC(C)n1nc(-c2cc3cc(O)ccc3[nH]2)c2c(N)ncnc21`, for which the Z-AUC in test [1] was -1.59 (inactive); in [1] (setting [4]) it was -1.29; in test [1] (measured here: PEO4 Z-AUC), -1.52.
